The source of these data is PubChem BioAssay AID651725 (National Center for Advancing Translational Sciences (NCATS), 2012).

The whole screen tested about 360,000 compounds, of which about 2,000 (0.56%) were called active. Another 2% or so got no clear call; they are omitted. This is one part of a sample in which actives are shown more often than they occur. Rule as the data show it: active = activity change below about -65%; inconclusive = mostly about -30% to -63%; inactive = weaker than that.
% is scaled to controls: 0 for no effect and ±100 for the full control effect.

Homeobox protein SIX1 (Homo sapiens) + Protein phosphatase EYA2 (Homo sapiens), sequence (O00167 whole entry, looked up): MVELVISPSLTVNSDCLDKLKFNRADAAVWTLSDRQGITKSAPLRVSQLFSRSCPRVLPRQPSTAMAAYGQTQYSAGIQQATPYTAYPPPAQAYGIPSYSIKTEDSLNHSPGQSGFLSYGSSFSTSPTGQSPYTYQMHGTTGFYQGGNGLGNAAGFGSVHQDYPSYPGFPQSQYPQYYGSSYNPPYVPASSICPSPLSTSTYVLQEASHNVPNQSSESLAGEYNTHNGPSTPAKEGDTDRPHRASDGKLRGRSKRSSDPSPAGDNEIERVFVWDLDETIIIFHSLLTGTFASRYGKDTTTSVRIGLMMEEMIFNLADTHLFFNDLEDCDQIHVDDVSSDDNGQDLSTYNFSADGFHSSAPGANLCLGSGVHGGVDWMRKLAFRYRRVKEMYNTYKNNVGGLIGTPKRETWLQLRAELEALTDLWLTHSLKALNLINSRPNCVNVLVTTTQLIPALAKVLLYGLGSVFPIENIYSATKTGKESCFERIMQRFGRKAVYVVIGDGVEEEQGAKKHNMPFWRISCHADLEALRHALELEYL
Homeobox protein SIX1 (Homo sapiens) + Protein phosphatase EYA2 (Homo sapiens), sequence (Q15475 whole entry, looked up): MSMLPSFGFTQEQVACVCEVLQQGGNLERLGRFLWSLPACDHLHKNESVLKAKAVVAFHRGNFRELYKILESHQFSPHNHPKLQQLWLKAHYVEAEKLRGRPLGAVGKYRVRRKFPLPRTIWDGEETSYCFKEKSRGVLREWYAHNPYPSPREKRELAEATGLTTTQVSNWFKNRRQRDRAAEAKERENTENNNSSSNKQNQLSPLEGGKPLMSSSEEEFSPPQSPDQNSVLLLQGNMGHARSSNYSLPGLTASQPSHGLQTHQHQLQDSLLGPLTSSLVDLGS

The assay has as its target Homeobox protein SIX1 (Homo sapiens) + Protein phosphatase EYA2 (Homo sapiens) (UniProt Q15475+O00167). Kind of assay: qHTS Assay for Inhibitors of the Six1/Eya2 Interaction. The following applies: AlphaScreen GST-Six1/His-Eya2 binding, biochemical; active compounds read low. From the text: Its expression is low or undetectable in normal adult breast tissue but the gene is over-expressed in 50% of primary breast tumors and 90% of metastatic lesions. […] Similar to Six1, Eya2 is also not expressed in most normal adult tissues, but is reexpressed in cancers. The Six1-Eya interaction is essential for proliferation during embryonic development, and both Six1 and Eya2 have been independently implicated in the same types of cancer. Because Six1 and Eya2 are embryonic genes with little expression in adult tissues, inhibitors of their expression/activity are likely to have limited side effects. Our goal is to identify inhibitors of the Six1/Eya interaction for potential cancer therapy. To this end, we have developed a homogenous AlphaScreen assay targeting the Six1/Eya interaction. We performed a large scale HTS of the Molecular Libraries Small Molecule Repository (MLSMR) to identify inhibitors of the Six1/Eya interaction as potential anti-cancer therapeutics. Compounds identified can also be used as chemical probes to better understand the biological functions of Six1 and Eya. NIH Chemical Genomics Center [NCGC] NIH Molecular Libraries Probe Centers Network [MLPCN] MLPCN Grant: DA033147 Assay Submitter (PI): Rui Zhao, University of Colorado Denver
The first step of the 5 uL AlphaScreen assay is to dispense assay buffer (50 mM Tris, pH 8.0, 300 mM NaCl, 0.05% BSA, 0.02% Tween 20, 1 mM TCEP) into a Greiner 1536 white solid bottom microtiter plate (789175-F). Five microliters is added to Column 1, 4 uL is added to Column 2 and 3 uL is added to Columns 3 through 48. A 5X protein solution (250 nM GST-Six1 protein + 500 nM His-tagged Eya2 protein) is mixed and 1 uL is dispensed to Columns 3-48. Using a 1536 pintool, 23 nL of compound is transferred to the assay plate. A solution of 5X AlphaScreen beads is mixed (50 ug/mL Glutathione linked donor beads + Nickel chelated acceptor beads) and 1 uL is dispensed to Columns 2-48. The assay plate is incubated for one hour, with a lid, at 37 deg C in the dark. The plate is read using a Perkin Elmer Envision using an AlphaScreen protocol.
For orientation: In qHTS, concentration-response curves come from the screen itself.
On to `Cc1cccc(NC(=O)c2cccc(S(=O)(=O)N3CCCC3)c2)n1`, for which the activity change is -10.7% (inactive).
In the case of `S=C(NN=Cc1ccccn1)Nc1ccccn1` it was -91.9% (active); in that of `CCOC(=O)c1sc(/N=C/C2=C(O)CC(C)(C)CC2=O)c(C(=O)OCC)c1C`, -0.173% (inactive).
With `CNc1ccc(NC(C)=O)cc1[N+](=O)[O-]`, the activity change was -0.656% (inactive).
With `Cc1ccc(-c2c(N)nc3ncccn23)cc1` the figure was -9.22% (inactive).
With `CCOc1cc(N2CCOCC2)c(OCC)cc1NC(=O)COc1cccc2cccnc12`, the activity change is -66.8% (active).
For the compound `Cc1ccc(Nc2ncnc3c2cnn3C)c(C)c1`, the activity change was 8.85% (inactive).
On to `C=C(C)CNC(=S)N/N=C/c1ccccc1OCC(=O)O`, for which the activity change was 0.44% (inactive).
Regarding `COc1ccc(NC(=O)C/C(C)=N/NC(=O)c2cnccn2)cc1Cl`, the activity change was -8.49% (inactive).
With `C/C(=N\Nc1cccc(C(=O)O)c1)c1ccc2c(c1)Nc1ccccc1S2` the figure was -18.9% (inactive).
As for `Cc1cc(F)ccc1S(=O)(=O)N1CCCOC1CNC(=O)C(=O)NCCC1=CCCCC1` (stereo not given), the activity change was 6.61% (inactive).
On to `O=C1c2ccccc2C(=O)c2c1cccc2N1CCN(Cc2ccccc2)CC1`, for which the activity change was -88.9% (active).
Turning to `CCOC(=O)[C@]12CCCC=C1N(Cc1cccc3ccccc13)C(=O)[C@H](CC(=O)NCC13CC4CC(CC(C4)C1)C3)C2`, the activity change was -14% (inactive).
For the compound `COc1ccc(COC[C@H](CC(C)C)N2CCN(C(=O)c3cccc(C(F)(F)F)c3)CCC2=O)cc1`, the activity change was 9.97% (inactive).
As for `Cn1c(N)c(C(=O)COC(=O)COc2ccc(Cl)cc2)c(=O)n(C)c1=O`, the activity change is -10.5% (inactive).
With `CC(=NNC(=O)c1ccc2nc[nH]c2c1)c1ccc(Br)cc1`, the activity change is 0.936% (inactive).
In the case of `Cc1cccc(C)c1NC(=O)CN1CCN(c2ccc(F)cc2)CC1` it was -0.798% (inactive); in that of `Cc1ccc(NC(=O)CSc2nn3c(=O)c(C)nnc3s2)cc1Cl`, -81.7% (active); in that of `Cc1ccc(-c2nc3c(Cl)cc(C(F)(F)F)cn3c2Cc2cccc(Cl)c2)cc1`, 1.53% (inactive).
In the case of `COc1ccc(NC(=O)CSc2ccc(-c3ccco3)nn2)c(OC)c1` it was -14.2% (inactive); in that of `Cc1nn(Cc2ccccc2Cl)c(C)c1NC(=O)Cn1nc([N+](=O)[O-])c(Cl)c1C`, -0.78% (inactive); in that of `Nc1ccc2nc3c(=O)[nH]c(=S)[nH]c3nc2c1`, -79.3% (active).
In the case of `CCOC(=O)N1CCN(C(c2ccnc3ccccc23)c2nnnn2-c2c(C)cccc2C)CC1` (stereo not given), the activity change is 18.3% (inactive).
With `Cc1nc(N)sc1N=Nc1c(C)n(C)n(-c2ccccc2)c1=O` the figure was -66.7% (active); with `Cc1cccc(N(CC(=O)N2CCCC2)S(C)(=O)=O)c1C`, 7.01% (inactive).
For the compound `C=CCOc1ccccc1/C=N/NC(=O)Cc1ccccc1`, the activity change is -1.77% (inactive).
Turning to `C[C@H]1CN([C@@H](C)CO)C(=O)CCCn2nncc2CO[C@@H]1CN(C)Cc1ccc(Oc2ccccc2)cc1`, the activity change was 13.9% (inactive).
With `Cc1ccc(S(=O)(=O)N(CC(=O)N/N=C/c2ccc(F)cc2)c2cccc3cccnc23)cc1` the figure was -0.495% (inactive); with `Cn1cnc(S(=O)(=O)N2C[C@@H](O)COC[C@@H]3O[C@H](CC(=O)NC4CCC4)CC[C@H]32)c1`, -0.831% (inactive); with `CCCCCNC(=O)C1C(=O)Nc2ccccc2C(=O)N1C(C)(C)C` (stereo not given), 1.59% (inactive).
On to `COc1cc(N2CCCC2)c(OC)cc1/C=C(/C#N)c1cccc(Br)c1`, for which the activity change is -67% (active).
For the compound `O=C1Nc2ccccc2-n2nnnc2C1N1CCN(c2cccc(C(F)(F)F)n2)CC1` (stereo not given), the activity change is 0.68% (inactive).
Regarding `COC(=O)C1(C(=O)OC)C[C@H](c2ccccc2)N(Cc2ccccc2OC)[C@@H]1c1ccccc1`, the activity change is 1.28% (inactive).
As for `C/C(=N\NC(=O)c1ccccc1F)c1ccccn1`, the activity change was -91.6% (active).
Take `O=C(O)C1C2CC2CN1C(=O)c1ccc(Cl)cc1Cl` (stereo not given): the activity change was 2.75% (inactive).
As for `CC1(C(=O)NCc2ccccc2)CSCC(=O)N1CCCn1ccnc1` (stereo not given), the activity change is -4.73% (inactive).
As for `Cc1ccc(S(=O)(=O)C2C(=O)NC3(C)CC2c2ccccc2O3)cc1` (stereo not given), the activity change is 6.28% (inactive).
Turning to `CCN(CC)c1ccc(NC(=O)c2ccc(Cl)nc2)cc1`, the activity change is -10.4% (inactive).
In the case of `CCN(CC)c1ccc(/C=N/NC(=O)c2cnccn2)c(O)c1` it was -91.7% (active).
Regarding `CC(C)C1Cc2[nH][nH]c(=O)c2C(c2ccc(Cl)cc2)O1` (stereo not given), the activity change was -11.7% (inactive).
As for `O=C(Nc1cccnc1)c1cc2cc(Br)ccc2oc1=O`, the activity change was 17.5% (inactive).
Regarding `COc1ccc(Cc2nnc(SCC(=O)Nc3ccc(C)c(Cl)c3)[nH]c2=O)cc1`, the activity change is 6.59% (inactive).
With `O=C(N/N=C/c1ccccc1O)/C(=C/c1ccccc1)CCO`, the activity change is -80.4% (active).
For the compound `O=C(NCc1ccccn1)c1cnc2sccn2c1=O`, the activity change was -1.07% (inactive).
As for `COc1cccc(CNC(=O)C2CCN(S(=O)(=O)c3cccc4cccnc34)CC2)c1`, the activity change was -4.19% (inactive).
